Assay results reported in PubChem BioAssay (EPA / NIEHS).
Records with an inconclusive call do not appear. Active and inactive are the calls of the source. Rule for the calls, unless noted: active = hit-call score of the fitted dose curve at least 0.9, where 1 is the maximum; inactive = score below 0.9.

Key:
SERPINA7 (gene 6906) = experiment: CCTE_GLTED_hTBG: CCTE's human Thyroxine-binding Globulin (TBG) Inhibition Assay, Great Lakes Toxicology and Ecology Division (GLTED) Lab (AID 2284343; active = hit-call score of the fitted dose curve at least 0.9, where 1 is the maximum;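 note: active chemicals lower fluorescence versus DMSO baseline by displacing probe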)
Procedure, shortened: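 Cell-free displacement of the fluorescent probe ANSA from human thyroxine-binding globulin after 2 h exposure. Read-out at ex 380/em 475 nm; DMSO baseline.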

[1] = CCTE_Padilla_ZF_Score.Craniofacial: CCTE's 144 Hour Post-fertilization zebrafish Assay Score for Craniofacial Malformation, Padilla Lab (AID 2284405)
Procedure, shortened: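 Craniofacial defects were scored at 6 dpf by two blinded observers using stereomicroscopy. Exposure of wild-type embryos began at 6–8 hpf in sealed wells of 10% Hanks' solution at 26C, with chemical removed by rinsing at 5 dpf.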

[2] = CCTE_Padilla_ZF_Score.Edema: CCTE's 144 Hour Post-fertilization zebrafish Assay Score for Edema Malformation, Padilla Lab (AID 2284406)
Procedure, shortened: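 Edema scored at 6 dpf by two blinded observers under a stereo microscope, in single outbred wild-type larvae exposed from 6-8 hpf in sealed wells (Hanks', 26C, 14:10 h light) and chemical-free after a 5 dpf rinse.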

[3] = CCTE_Padilla_ZF_Score.Swim_bladder: CCTE's 144 Hour Post-fertilization zebrafish Assay Score for Swim Bladder Malformation, Padilla Lab (AID 2284408)
Procedure, shortened: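 Swim bladder inflation scored at 6 dpf by two blinded observers under a stereo microscope. Exposure ran from 6–8 hpf in sealed wells of 10% Hanks' at 26C, with rinsing at 5 dpf; DMSO served as baseline.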

[4] = CCTE_Padilla_ZF_Score.Living: CCTE's 144 Hour Post-fertilization zebrafish Assay Score for Viability, Padilla Lab (AID 2284410);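 note: larval death at 6 dpf judged by absent heartbeat or coagulation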
Procedure, shortened: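 Mortality at 6 dpf, judged as absent heartbeat or coagulation by two blinded observers, after sealed static exposure beginning at 6–8 hpf at 26C. Larvae were rinsed free of chemical at 5 dpf, and activity was fitted relative to DMSO.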

[5] = CCTE_Mundy_HCI_iCellGluta_NOG_NeuriteCount: CCTE's Neurite Outgrowth Assay in iCellGluta cells for Neurite Count, Mundy Lab (AID 2284342; active = hit-call score of the fitted dose curve at least 0.9, where 1 is the maximum;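 note: chemical exposure about 48 hours starting 2 hours after plating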)
[6] = Tanguay_ZF_120hpf_MO24: Oregon State University Tanguay Lab 24 Hour Post-fertilization zebrafish Assay for Mortality (AID 2284389)
Procedure, shortened: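 Embryo death at 24 hpf was recorded as present or absent in Tropical 5D zebrafish, dechorionated at 4 hpf and dosed statically from 6 hpf (28C, 0.64% DMSO); 5 uM trimethyltin chloride served as positive control.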

[7] = Tanguay_ZF_120hpf_DP24: Oregon State University Tanguay Lab 24 Hour Post-fertilization zebrafish Assay for Delayed Development (AID 2284390)
Procedure, shortened: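 Scored at 24 hpf as a binary present/absent call of delayed development by brightfield, with dead embryos not assessed. Embryos (5D wild type, chorion removed with pronase at 4 hpf) dosed statically from 6 hpf at 28 C in 0.64% DMSO.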

[8] = Tanguay_ZF_120hpf_CRAN: Oregon State University Tanguay Lab 120 Hour Post-fertilization zebrafish Assay for Craniofacial Malformation (AID 2284397)
Procedure, shortened: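 Scoring of craniofacial malformation as a binary endpoint was done at 120 hpf by brightfield microscopy and was not done in dead embryos. Exposure was static, starting at 6 hpf, in dechorionated wild-type embryos held singly at 28C with 0.64% DMSO final.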

[9] = Tanguay_ZF_120hpf_AXIS: Oregon State University Tanguay Lab 120 Hour Post-fertilization zebrafish Assay for Axial Malformation (AID 2284398)
Procedure, shortened: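 Scoring was binary (present or absent) for body-axis defects, judged by brightfield imaging at 120 hpf in surviving larvae. Exposure was static at 28C from 6 hpf in chorion-free 5D wild-type embryos, with 0.64% DMSO vehicle.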

[10] = Tanguay_ZF_120hpf_MORT: Oregon State University Tanguay Lab 120 Hour Post-fertilization zebrafish Assay for Mortality (AID 2284399)
Procedure, shortened: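 Mortality, recorded present/absent via brightfield imaging at 24 and 120 hpf, in 5D zebrafish embryos exposed statically from 6 hpf after pronase chorion removal. Exposure at 28C, 0.64% DMSO vehicle, DMSO baseline.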

[11] = Tanguay_ZF_120hpf_EDEM: Oregon State University Tanguay Lab 120 Hour Post-fertilization zebrafish Assay for Edema Malformation (AID 2284400)
Procedure, shortened: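 Edema recorded as a binary endpoint under brightfield at 120 hpf, excluding embryos that died. Exposure was static, sealed, 28C, from 6 hpf in dechorionated wild-type larvae, final DMSO 0.64%, DMSO as baseline.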

[12] = Tanguay_ZF_120hpf_BRN: Oregon State University Tanguay Lab 120 Hour Post-fertilization zebrafish Assay for Brain Region Malformation (AID 2284402)
Procedure, shortened: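 Binary brightfield scoring of brain malformation at 120 hpf in 5D wild-type larvae, chorion removed with pronase at 4 hpf. Static exposure began at 6 hpf, 28C, sealed plates, DMSO 0.64% (vol/vol) as vehicle baseline.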

[13] = Tanguay_ZF_120hpf_TCHR: Oregon State University Tanguay Lab 120 Hour Post-fertilization zebrafish Assay for Touch Responsive (AID 2284403)
Procedure, shortened: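 Binary touch-response calls are made at 120 hpf in 5D wild-type zebrafish larvae. These larvae were dechorionated with pronase and exposed singly from 6 hpf in sealed, dark plates at 28 °C with 0.64% DMSO final; dead embryos are excluded.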

[14] = Tanguay_ZF_120hpf_ANY: Oregon State University Tanguay Lab 120 Hour Post-fertilization zebrafish Assay for Any Mortality and Malformation (AID 2284404)
Procedure, shortened: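 Dechorionated Tropical 5D wild-type embryos, one per well from 6 hpf, static exposure in sealed, dark plates at 28C until 120 hpf, 0.64% DMSO final. Brightfield scoring of mortality and malformations as binary presence/absence, pooling 13 morphology endpoints.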

[15] = CCTE_Mundy_HCI_iCellGluta_NOG_NeuronCount: CCTE's Neurite Outgrowth Assay in iCellGluta cells for Neuron Count, Mundy Lab (AID 2284340; active = hit-call score of the fitted dose curve at least 0.9, where 1 is the maximum;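 note: cells fixed about 48 h after compound addition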)
Procedure, shortened: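 Neuron count read by automated high-content imaging of Hoechst 33342 and betaIII-tubulin/Alexa Fluor-488 labelling in human iPSC glutamatergic neurons. Activity fitted relative to DMSO.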

[16] = system: SRY-box transcription factor 17 (SOX17) Protein Expression, Deisenroth Lab, SOX17 (gene 64321); experiment: CCTE_Deisenroth_DEVTOX-GLR_legacy_Sox17: (Legacy) CCTE's DevTox GLR-Endo Assay Evaluation of SRY-box transcription factor 17 (SOX17) Protein Expression, Deisenroth Lab (AID 2284341); conditions: actives raise or lower the signal
Procedure, shortened: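 Using the RUES2-GLR line, compounds are tested as 10-point series during 48-h defined-media differentiation. Sox17 reporter fluorescence per cell determines positivity; endpoint is percentage positive, analysed bidirectionally versus DMSO baseline.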

[17] = system: SRY-box transcription factor 2 (SOX2) Protein Expression, Deisenroth Lab, SOX2 (gene 6657); experiment: CCTE_Deisenroth_DEVTOX-GLR_legacy_Sox2: (Legacy) CCTE's DevTox GLR-Endo Assay Evaluation of SRY-box transcription factor 2 (SOX2) Protein Expression, Deisenroth Lab (AID 2284346)
Procedure, shortened: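 Read-out: fraction of Sox2+ cells by high-content fluorescence imaging of fixed RUES2-GLR cells after 48 h differentiation with two 24 h-spaced exposures. Positivity cutoff 5x BMAD above endoderm control median; 0.2% DMSO median subtracted.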

[18] = VALA_TUBHUV_Agonist_TubuleLength: VALA Sciences human Umbilical Vein Endothelial Tubule Formation (TUBHUV) Agonism Assay (AID 2284337; active = hit-call score of the fitted dose curve at least 0.9, where 1 is the maximum)
Procedure, shortened: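 Tubule length quantified by CD31 immunofluorescence imaging after fixation. HUVEC-HDF co-cultures (1:3) pre-grown 3 days with 10 ng/ml VEGF, then dosed 3 days in VEGF medium; 0.1 % DMSO vehicle baseline.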

[19] = VALA_TUBIPS_Agonist_CellCount: Viability Assessment in the VALA Sciences human iPS-derived Endothelial Tubule Formation (TUBIPS) Agonism Assay (AID 2284338; active = hit-call score of the fitted dose curve at least 0.9, where 1 is the maximum)

Measured: AC50

O=C(c1ccccc1)c1ccccc1
active: SERPINA7 (gene 6906) 40.2 µM

C=CC(F)(F)C(F)(F)C(F)(F)C(F)(F)F
inactive: [1] | [2] | [3] | [4]

O=C(CC(=O)C(F)(F)C(F)(F)C(F)(F)F)c1cccs1
active: SERPINA7 (gene 6906) 14.1 µM | [11] 65.8 µM | [14] 67.7 µM | [3] 2.41 µM | [4] 7.34 µM
not listed: [15] | [16] | [17] | [18] | [19]
inactive: all other assays above

CC(C)c1c(C(=O)Nc2ccccc2)c(-c2ccccc2)c(-c2ccc(F)cc2)n1CC[C@@H](O)C[C@@H](O)CC(=O)O
active: [15] 10.1 µM | [5] 0.094 µM

O=C(OC(=O)C(F)(F)C(F)(F)F)C(F)(F)C(F)(F)F
inactive: [1] | [2] | [3] | [4]

Cc1cc(Cc2cc(C)cc(C(C)(C)C)c2O)c(O)c(C(C)(C)C)c1
active: SERPINA7 (gene 6906) 2.6 µM

CCCCc1ccc2ccccc2c1S(=O)(=O)O
active: SERPINA7 (gene 6906) 22 µM

FCOC(C(F)(F)F)C(F)(F)F
inactive: [1] | [2] | [3] | [4]

FC(F)(F)C1(F)C(F)(F)C(F)(F)C(F)(F)C1(F)F
inactive: [1] | [2] | [3] | [4]

COC(=O)C(F)(F)C(F)(F)C(F)(F)C(F)(F)C(F)(F)F
inactive: [1] | [2] | [3] | [4]

CC(=O)Nc1ccc(O)cc1
inactive: [16] | [17]

FC(F)(F)N1C(F)(F)C(F)(F)OC(F)(F)C1(F)F
inactive: [1] | [2] | [3] | [4]

FC1(F)C=CC(F)(F)C1(F)F
inactive: [1] | [2] | [3] | [4]

O=C(O)C(F)(F)OC(F)(F)C(F)(F)OC(F)(F)C(F)(F)OC(F)(F)C(F)(F)C(F)(F)C(F)(F)F
inactive: [6] | [7] | [8] | [9] | [11] | [12] | [13] | [1]
active: SERPINA7 (gene 6906) 20.8 µM | [10] 51.1 µM | [14] 34.4 µM | [2] 3.21 µM | [3] 3.2 µM | [4] 8.88 µM

COc1cc([N+](=O)[O-])ccc1N
active: SERPINA7 (gene 6906) 37 µM

CN(C)CCOC(c1ccccc1)c1ccccc1
active: [16] 58.1 µM | [17] 100 µM

CCCCc1oc2ccccc2c1C(=O)c1cc(I)c(OCCN(CC)CC)c(I)c1
active: [16] 20.8 µM | [17] 29.9 µM

FC(OC(F)(F)C(F)(F)C(F)(F)F)C(F)(F)F (stereo unspecified)
inactive: [1] | [2] | [3] | [4]

Cc1[nH]nc2c1N=C(c1ccccc1Cl)c1cc([N+](=O)[O-])ccc1N2
active: SERPINA7 (gene 6906) 0.482 µM

CCCCCCCCCCCCOC(=O)c1cc(O)c(O)c(O)c1
active: SERPINA7 (gene 6906) 4.45 µM

O=C(O)CCC(F)(F)C(F)(F)C(F)(F)C(F)(F)C(F)(F)C(F)(F)F
inactive: [1] | [2]
active: [3] 10.4 µM | [4] 22.2 µM

OCC(F)(F)C(F)(F)C(F)(F)C(F)(F)C(F)(F)C(F)(F)C(F)(F)C(F)(F)C(F)(F)C(F)(F)C(F)(F)F
active: [15] 1.55 µM
not listed: SERPINA7 (gene 6906) | [16] | [17] | [18] | [19]
inactive: all other assays above

O=C(CCCN1CCC(O)(c2ccc(Cl)cc2)CC1)c1ccc(F)cc1
inactive: [18] | [19]
